Experimental data reported in PubChem BioAssay (EPA / NIEHS).
Some compounds were tested as several samples or in several runs, with calls that do not always agree. Active and inactive are the calls of the source. The calls were made as follows: active = hit-call score of the fitted dose curve at least 0.9, where 1 is the maximum; inactive = score below 0.9.

Each compound was assayed on E-selectin (Homo sapiens) (UniProt P16581) (assay: BSK_SAg_Eselectin: BioMAP Diversity Plus: SAg Assay for Eselectin Biomarker Activity (AID 2283091)). Settings: primary human HUVEC with PBMC; actives raise or lower the signal.
Experimental: BSK_SAg is a cell-based, multiplexed-readout assay that uses umbilical vein endothelium and peripheral blood mononuclear cells, a human vascular primary cell co-culture, with measurements taken at 24 hours after chemical dosing in a 96-well plate.BSK_SAg_Eselectin is an assay component measured in the BSK_SAg assay. It measures E-selectin antibody related to regulation of gene expression using ELISA technology.Data from the assay component BSK_SAg_Eselectin was analyzed into 1 assay endpoint. This assay endpoint, BSK_SAg_Eselectin, was analyzed with bidirectional fitting relative to DMSO as the negative control and baseline of activity. Using a type of binding reporter, gain or loss-of-signal activity can be used to understand changes in the signaling as they relate to the gene SELE. Furthermore, this assay endpoint can be referred to as a primary readout, because this assay has produced multiple assay endpoints where this one serves a signaling function. To generalize the intended target to other relatable targets, this assay endpoint is annotated to the cell adhesion molecules intended target family, where the subfamily is selectins.
The levels of cell surface (or secreted, indicated by the prefix "s") biomarker endpoints were measured by ELISA. Overt cytotoxicity to cells in confluent adherent cultures (all systems other than the BT system) was assessed by measuring total protein levels using sulforhodamine B (SRB) staining in parallel cultures at the time of biomarker measurements, indicated as SRB endpoints. For proliferation assays for adherent cell types, individual cell types are cultured at sub-confluence and relative cell numbers quantified by SRB staining at time points optimized for each system (48 h: 3C and CASM3C systems; 72 h: BT and HDF3CGF systems; 96 h: SAg system). SRB was performed by staining cells with 0.1% SRB after fixation with 10% TCA and reading wells at 560 nm.Viability and proliferation of PBMC (T cells) was quantified by Alamar Blue reduction for the SAg and BT systems. For PBMC viability (referred to as PBMC Cytotoxicity within the assay endpoint names), cells were plated (75,000/well in a 96-well plate) and then chemical samples added for 1 h before addition of activators, SEB and TSST-1 (20 ng/mL final concentration each). Cells were incubated for 90 h. Then, Alamar Blue (20 uL/well) (Invitrogen, Cat DAL1100) was added for 6 h, and the plates were read with a fluorescence microplate reader at 546/580 nm (excitation/emission). For PBMC proliferation, cells were plated and activated as above but incubated for only 16 h prior to addition of Alamar Blue. Plates were read after 6 h.

E-selectin (Homo sapiens), sequence (P16581 whole entry, looked up): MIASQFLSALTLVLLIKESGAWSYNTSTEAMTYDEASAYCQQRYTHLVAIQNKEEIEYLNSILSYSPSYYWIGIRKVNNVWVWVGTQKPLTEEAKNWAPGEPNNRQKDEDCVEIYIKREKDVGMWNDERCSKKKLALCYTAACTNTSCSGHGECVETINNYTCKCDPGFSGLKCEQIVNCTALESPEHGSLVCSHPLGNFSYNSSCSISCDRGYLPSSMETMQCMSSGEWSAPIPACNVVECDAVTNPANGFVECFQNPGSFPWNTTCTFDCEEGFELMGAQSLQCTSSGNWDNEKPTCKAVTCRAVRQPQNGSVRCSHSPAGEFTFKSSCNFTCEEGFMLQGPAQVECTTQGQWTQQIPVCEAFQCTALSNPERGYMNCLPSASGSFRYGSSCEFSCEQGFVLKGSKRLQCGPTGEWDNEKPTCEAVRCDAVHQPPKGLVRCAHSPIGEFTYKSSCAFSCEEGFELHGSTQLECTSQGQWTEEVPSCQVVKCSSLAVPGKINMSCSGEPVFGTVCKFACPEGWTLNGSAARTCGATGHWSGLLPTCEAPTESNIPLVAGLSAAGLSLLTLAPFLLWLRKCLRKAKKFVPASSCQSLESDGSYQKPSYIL

SMILES | outcome | AC50
CC12CC1(C)C(=O)N(c1cc(Cl)cc(Cl)c1)C2=O (stereo not given) | inactive | 
ClC1(Cl)C2(Cl)C3(Cl)C4(Cl)C(Cl)(Cl)C5(Cl)C3(Cl)C1(Cl)C5(Cl)C24Cl (stereo not given) | inactive | 
CC(=O)OC(c1ccccc1)C(Cl)(Cl)Cl (stereo not given) | inactive | 20 µM (active)
COP(=S)(OC)Oc1cc(Cl)c(Cl)cc1Cl |  | 5.51 µM (active)
O=C(O)C(F)(F)C(F)(F)C(F)(F)C(F)(F)C(F)(F)C(F)(F)F | inactive | 
CC1(C)Cc2cccc(O)c2O1 | inactive | 
Nc1ncc([N+](=O)[O-])s1 | inactive | 
CC(C)(c1ccccc1)c1ccc(O)c(C(C)(C)c2ccccc2)c1 |  | 11.9 µM (active)
Cn1sc(Cl)cc1=O |  | 20 µM (active)
O=C1C2(Cl)C3(Cl)C4(Cl)C(Cl)(Cl)C5(Cl)C3(Cl)C1(Cl)C5(Cl)C24Cl (stereo not given) |  | 19.3 µM (active)
O=c1[nH]c(=O)[nH]c(=O)[nH]1 | inactive | 
COC(=O)Cc1ccccc1 | inactive | 
CN(C)N=O | inactive | 
ClC1=C(Cl)[C@]2(Cl)[C@H]3[C@H]([C@H]4C=C[C@H]3C4)[C@@]1(Cl)C2(Cl)Cl | inactive | 
CCN1CCC2(CC1)COc1cc3c(cc12)N(C(=O)c1ccc(-c2ccc(-c4nnc(C)o4)cc2C)cc1)CC3 |  | 13.3 µM (active)
CC(C)(C)c1cc(O)ccc1O |  | 5.56 µM (active)
CC(=O)C(Cl)C(=O)N(C)C (stereo not given) |  | 25.4 µM (active)
COC[C@H](C)N(C(=O)CCl)c1c(C)csc1C | inactive | 
CCNc1nc(NC(C)(C)C)nc(SC)n1 | inactive | 
CCC(C)(C)c1ccc(O)c(C(C)(C)CC)c1 |  | 9.83 µM (active)

SMILES | outcome | AC50
O=[N+]([O-])c1ccc2c3c(cccc13)CC2 | inactive | 
CCOC(=O)/C=C(C)/C=C/C[C@@H](C)CCCC(C)C |  | 22.4 µM (active)
CCC(=O)C(CC(C)N(C)C)(c1ccccc1)c1ccccc1 (stereo not given) | inactive | 
O=C(Nc1ccc2[nH]ccc2c1)c1cc2cc(F)ccc2n1Cc1cccc(F)c1 |  | 12.8 µM (active)
CCOP(=S)(OCC)Oc1ccc(S(C)=O)cc1 (stereo not given) | inactive | 
NC(=S)Nc1ccccc1 | inactive | 
C[C@]12CCC(=O)C[C@@H]1CC[C@@H]1[C@@H]2CC[C@]2(C)[C@@H](O)CC[C@@H]12 | inactive | 
CCOP(=S)(OCC)SCCS(=O)(=O)CC | inactive | 
CC(=O)[O][Hg][c]1ccccc1 |  | 1.58 µM (active)
CCOP(=S)(OCC)SCSP(=S)(OCC)OCC |  | 15.2 µM (active)
O=C(OC1CCCCC1)c1ccccc1C(=O)OC1CCCCC1 |  | 29.8 µM (active)
CCSC(C)CC1CC(=O)C(C(CC)=NOC/C=C/Cl)=C(O)C1 (stereo not given) | inactive | 
Oc1cccc2cccnc12 |  | 2.77 µM (active)
OCc1ccco1 | inactive | 
ClCC(Cl)CCl | inactive | 
COC(=O)c1sccc1S(=O)(=O)NC(=O)Nc1nc(C)nc(OC)n1 | inactive | 
Nc1ccc(-c2ccc(N)c(Cl)c2)cc1Cl | inactive | 
O=[N+]([O-])c1ccc(O)c([N+](=O)[O-])c1 | inactive | 
NC(=O)O | inactive | 
